Results as given in PubChem BioAssay (NCATS).
Inconclusive results are not listed. The source made the active and inactive calls. Unless noted, calls follow the shape of the dose curve; as a rule, active = well fitted curve in the direction sought with a large enough effect; inconclusive = small, poorly fitted or top-dose-only effect, or another doubt; inactive = no such curve, though single readings can be large; an effect the other way counts as inactive or inconclusive.

Assays:
[1] = biological target: Glucocorticoid receptor (Homo sapiens) (UniProt P04150); experiment: qHTS assay for small molecule antagonists of glucocorticoid receptor signaling (AID 588533; active = well fitted inhibition curve with a large enough effect in the signal ratio, with a control signal flat, not every such curve was filed as active; the % refers to the signal ratio;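 also: cells stimulated with 2 nM dexamethasone as agonist; % is scaled to controls: 0 for no effect and ±100 for the full control effect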)
In short: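 Antagonist-mode qHTS: compound titrations added to GRE-bla HeLa cells, then dexamethasone 2 nM final; 18 h, 37 C. CCF4 FRET fluorescence normalized to dexamethasone and DMSO; IC50 from Hill fit.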

[2] = qHTS assay for small molecule antagonists of peroxisome proliferator-activated receptor delta signaling (AID 588535; active = well fitted inhibition curve with a large enough effect in the signal ratio, with a control signal flat, not every such curve was filed as active; the % refers to the signal ratio;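 as to max response: cells co-treated with a PPAR-delta agonist as stimulator during compound exposure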); conditions: HEK293T PPARd-UAS-bla, beta-lactamase FRET ratio, 18 h; 460 nm channel
In short: (§1)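 Antagonist-mode qHTS using GeneBLAzer PPAR-delta-UAS-bla HEK293T cells; compound exposure 18 hrs at 37 C over a titration. Ratiometric CCF4 fluorescence at 460/530 nm; concentration-response points fitted to the Hill equation.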

[3] = biological target: Peroxisome proliferator-activated receptor delta (Homo sapiens) (UniProt Q03181); experiment: as above
In short: as §1

[4] = biological target: Peroxisome proliferator-activated receptor gamma (Homo sapiens) (UniProt P37231); experiment: qHTS assay for small molecule agonists of peroxisome proliferator-activated receptor gamma signaling (AID 588536; active = well fitted curve in the direction sought with a large enough effect in the signal ratio, with a control signal flat, not every such curve was filed as active; the % refers to the signal ratio;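 also: 0% = DMSO basal wells and 100% = rosiglitazone at 2 µM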)
In short: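 This is an agonist-mode beta-lactamase reporter assay in HEK293 PPAR-gamma-UAS-bla cells with 1% charcoal/dextran FBS. Compound titrations ran 16 h at 37 C before CCF4 detection. EC50 and efficacy are Hill fits scaled to 2 uM rosiglitazone (100%) and DMSO basal.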

[5] = biological target: Peroxisome proliferator-activated receptor gamma (Homo sapiens) (UniProt P37231); experiment: qHTS assay for small molecule antagonists of peroxisome proliferator-activated receptor gamma signaling (AID 588537; active = well fitted inhibition curve with a large enough effect in the signal ratio, with a control signal flat, not every such curve was filed as active; the % refers to the signal ratio;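 also: reporter cells co-stimulated with 50 nM rosiglitazone agonist during compound treatment; % of control where 0% means no effect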)
In short: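 Cell-based beta-lactamase assay; GW9662 served as the antagonist control. Stimulation used rosiglitazone, final 50 nM, 16 h, 37 C.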

[6] = biological target: Vitamin D3 receptor (Homo sapiens) (UniProt P11473); experiment: qHTS assay for small molecule antagonists of vitamin D receptor signaling (AID 588541; calls by dose curve;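 also: receptor activated by calcitriol during compound treatment; series mostly up to about 77 µM; % is scaled to controls: 0 for no effect and ±100 for the full control effect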)
In short: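 Antagonist-mode beta-lactamase reporter assay: HEK293T VDR-UAS-bla cells were exposed to titrated compound alongside 1-alpha,25-dihydroxyvitamin D3 at 3 nM final for 16 h. Values were normalized to the 50 nM agonist control and DMSO basal, with IC50 and efficacy from Hill equation fits.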

[7] = qHTS assay for small molecule agonists of retinoid X receptor alpha signaling (AID 588544; calls by dose curve;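 as to activation: 0% = DMSO basal wells and 100% = reference agonist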); conditions: HEK293T RXRa-UAS-bla, beta-lactamase reporter, 18 h; 530 nm emission
[8] = biological target: Retinoic acid receptor RXR-alpha (Homo sapiens) (UniProt P19793); experiment: as above
[9] = qHTS assay for small molecule antagonists of retinoid X receptor alpha signaling (AID 588546; active = well fitted inhibition curve with a large enough effect in the signal ratio, with a control signal flat, not every such curve was filed as active; the % refers to the signal ratio;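 also: cells stimulated with 9-cis-retinoic acid as agonist; % is scaled to controls: 0 for no effect and ±100 for the full control effect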); conditions: HEK293T RXRa-UAS-bla, beta-lactamase ratio, antagonist mode; measured here: W530 green channel, cytotoxicity proxy
In short: (§2)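 Beta-lactamase reporter inhibition, read as CCF4 fluorescence ratio (ex 405, em 460/530 nm) after 2 h at RT. HEK293T UAS-bla cells, 2500/well, were stimulated with 9-cis-RA at 500 or 100 nM final alongside test compound for 18 h at 37 C.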

[10] = biological target: Retinoic acid receptor RXR-alpha (Homo sapiens) (UniProt P19793); experiment: as above; conditions: HEK293T RXRa-UAS-bla, beta-lactamase ratio, antagonist mode
In short: as §2

[11] = qHTS assay for small molecule activators of the p53 signaling pathway (AID 651743; active = well fitted activation curve with a large enough effect in the signal ratio, not every such curve was filed as active; the % refers to the signal ratio; also: series mostly up to about 92 µM; % of control where 0% means no effect); conditions: HCT-116 p53RE-bla, beta-lactamase FRET ratio, 16 h; activation: stronger effect = higher value
In short: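 A beta-lactamase reporter under p53 response element control, stably carried by HCT-116 cells, reported pathway activation. Test compounds were applied for 16 hours at 37 C, and fluorescence was measured 2 hours after adding the B/G FRET substrate.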

[12] = qHTS assay for small molecule activators of the nuclear factor-kappa B (NF-kB) signaling pathway (AID 651749; active = well fitted activation curve with a large enough effect in the signal ratio; the % refers to the signal ratio; also: series mostly up to about 77 µM; % of control where 0% means no effect); conditions: NF-kB-bla ME-180 cells, beta-lactamase FRET ratio, 16 h; activation: stronger effect = higher value
In short: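 FRET-based beta-lactamase detection in ME-180 cells reports NF-kB response-element-driven transcription following overnight (16 hr) compound treatment.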

[13] = qHTS assay for environmental chemicals that activate the Aryl hydrocarbon Receptor (AhR) signaling pathway (AID 651777); conditions: 1A2-DRE human hepatoma cells, luciferase, 24 h; activation: stronger effect = higher value; also: % of control where 0% means no effect; nearly all actives have a fitted effect of over 15% in size
In short: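 Luminescence read-out: One-Glo added for 30 min at RT after 24 hr compound treatment (37 C, 5% CO2) of human hepatoma cells expressing a DRE/CYP1A2 promoter–luciferase reporter; increased signal indicates AhR activation.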

[14] = biological target: Peroxisome proliferator-activated receptor alpha (Homo sapiens) (UniProt Q07869); experiment: qHTS assay for small molecule agonists of the peroxisome proliferator-activated receptor alpha (PPARalpha) signaling pathway (AID 651778); conditions: PathHunter PPARalpha complementation, chemiluminescence, 6 h; max response: stronger effect = higher value; also: % of control where 0% means no effect
In short: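 Chemiluminescence from complemented enzyme reported PPARalpha activation in cells after 6 hr of compound treatment at 37 C. The detection reagent was incubated for 60 min at room temperature, and compounds were scored as agonists.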

[15] = qHTS assay for small molecule agonists of the antioxidant response element (ARE) signaling pathway measured by Nrf2-dependant transcriptional activity (AID 720636; active = well fitted curve in the direction sought with a large enough effect in the repeat runs; an effect the other way counts as inactive or inconclusive;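 also: HepG2 cells with an ARE-driven luciferase reporter; % of control where 0% means no effect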)
In short: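 HepG2 ARE-luc reporter line, 1% dialyzed FBS; 6 hr attachment at 37 C, compound pinned in, 16 hr at 37 C/5% CO2; ONE-Glo, 30 min RT, luminescence read.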

[16] = qHTS assay for small molecule agonists of the antioxidant response element (ARE) signaling pathway measured by Nrf2-dependant transcriptional activity - cell viability counter screen (AID 720653; active = well fitted curve in the direction sought with a large enough effect in the repeat runs; an effect the other way counts as inactive or inconclusive; also: potency is read from the fitted curve at half-maximal effect); conditions: ARE-bla HepG2 viability, CellTiter-Glo ATP luminescence, 16 h; max response: stronger effect = lower value
In short: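 Cytotoxicity counter screen: intracellular ATP quantified by CellTiter-Glo luminescence in the same ARE-bla HepG2 plates, after 16 h compound exposure and a 2 h beta-lactamase substrate step.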

[17] = qHTS assay for cell viability of HEK293 cells (AID 743288); conditions: ATP luminescence (CellTiter-Glo), 18 h; max response: stronger effect = lower value; also: nearly all actives have a fitted effect of over 50% in size; also: potency is read from the fitted curve at half-maximal effect
In short: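 Quantitative high-throughput screen: compounds were pinned onto parental HEK293 cells (2,000 per well) after a minimum 5 h settling at 37 C, incubated 18 h at 37 C, and intracellular ATP measured by luciferase luminescence.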

[18] = qHTS assay for cell viability of the p53RE-bla HCT-116 cell line (AID 743292); also: nearly all actives have a fitted effect of over 55% in size; also: potency is read from the fitted curve at half-maximal effect
In short: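 Luminescent ATP quantitation (CellTiter-Glo) served as the viability read-out; reagent was added after 16 h compound exposure at 37 C and read after 30 min at room temperature. Cells: p53RE-bla HCT-116, 4,000 per well.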

[19] = biological target: Nuclear receptor subfamily 1 group I member 2 (Rattus norvegicus) (UniProt Q9R1A7); experiment: qHTS assay for small molecule activators of the rat pregnane X receptor (rPXR) signaling pathway (AID 651751; call rule not given here; also: 0% is about no effect); conditions: rPXR reporter cells, luciferase (One-Glo), 24 h
[20] = qHTS assay for small molecule activators of the human pregnane X receptor (PXR) signaling pathway (AID 720659; call rule not given here; also: 0% is about no effect)
[21] = biological target: Glucocorticoid receptor (Homo sapiens) (UniProt P04150); experiment: qHTS assay for small molecule agonists of glucocorticoid receptor signaling (AID 588532; active = well fitted curve in the direction sought with a large enough effect in the signal ratio, with a control signal flat; the % refers to the signal ratio;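 also: 100% = dexamethasone at 0.1 µM and 0% = DMSO only wells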); conditions: HeLa MMTV-bla, beta-lactamase ratio, agonist, 18 h; stronger effect = higher value; percent of dexamethasone control, DMSO zero
In short: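 Quantitative HTS using CellSensor MMTV-bla HeLa cells in charcoal/dextran-treated serum; compounds tested up to 92 uM. After 18 h at 37 C, CCF4 dye reported reporter induction.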

[22] = biological target: Vitamin D3 receptor (Homo sapiens) (UniProt P11473); experiment: qHTS assay for small molecule agonists of vitamin D receptor signaling (AID 588543; calls by dose curve;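 also: 0% = DMSO basal and 100% = reference agonist control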)
In short: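 qHTS in agonist mode: compound titrations stimulate a VDR-driven β-lactamase reporter in HEK293T cells over 16 h at 37 °C. Response normalized to 50 nM 1α,25-dihydroxyvitamin D3 = 100%, DMSO = 0%; Hill fitting gives EC50 and maximal response.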

[23] = biological target: Thyroid hormone receptor beta (Homo sapiens) (UniProt P10828); experiment: qHTS assay for small molecule antagonists of thyroid hormone receptor beta signaling (AID 588547; active = well fitted inhibition curve with a large enough effect in the signal ratio, with a control signal flat, not every such curve was filed as active; the % refers to the signal ratio;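 also: cells stimulated with 0.4 nM T3 agonist during compound exposure; series mostly up to about 77 µM; % is scaled to controls: 0 for no effect and ±100 for the full control effect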); conditions: TR-UAS-bla HEK293, beta-lactamase ratio, antagonist mode, 18 h
In short: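 Inhibition of T3-driven (0.4nM final) beta-lactamase reporter activity was measured over 0.59 nM to 92 uM compound after 18 h at 37 C. The cells were GripTite HEK293 TR-UAS-bla in charcoal/dextran-stripped serum, with CCF4 ratio read-out and IC50 from Hill fits.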

[24] = biological target: Thyroid hormone receptor beta (Homo sapiens) (UniProt P10828); experiment: qHTS assay for small molecule agonists of thyroid hormone receptor beta signaling (AID 588545; calls by dose curve;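 also: 0% = DMSO only and 100% = 10 nM T3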)
In short: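 Beta-lactamase reporter activity under TR response element control is measured in HEK 293 cells after 18 hrs compound exposure. Signal is ratiometric CCF4 fluorescence, 460/530 nm.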

[25] = qHTS assay for small molecule agonists of the antioxidant response element (ARE) signaling pathway (AID 651741; active = well fitted activation curve with a large enough effect in the signal ratio; the % refers to the signal ratio; also: potency is read from the fitted curve at half-maximal effect; as to activation: % of control where 0% means no effect)
In short: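 Agonist activity is measured as ARE-driven beta-lactamase expression in a stable HepG2 reporter line, using 16 h compound treatment at 37 C and a FRET substrate fluorescence readout after 2 h.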

Vitamin D3 receptor (Homo sapiens), sequence (P11473 whole entry, looked up): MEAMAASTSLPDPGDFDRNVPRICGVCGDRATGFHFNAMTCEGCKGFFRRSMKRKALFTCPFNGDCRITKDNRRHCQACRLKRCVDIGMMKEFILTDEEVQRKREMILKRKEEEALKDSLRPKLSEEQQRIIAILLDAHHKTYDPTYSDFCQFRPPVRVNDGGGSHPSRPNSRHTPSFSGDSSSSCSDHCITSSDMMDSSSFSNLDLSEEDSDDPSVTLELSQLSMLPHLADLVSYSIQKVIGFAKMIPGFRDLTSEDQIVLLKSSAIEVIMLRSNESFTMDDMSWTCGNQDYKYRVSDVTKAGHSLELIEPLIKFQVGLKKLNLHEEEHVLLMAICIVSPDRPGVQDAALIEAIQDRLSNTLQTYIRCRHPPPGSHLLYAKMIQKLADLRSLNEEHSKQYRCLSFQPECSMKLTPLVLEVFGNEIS
Peroxisome proliferator-activated receptor gamma (Homo sapiens), sequence (P37231 whole entry, looked up): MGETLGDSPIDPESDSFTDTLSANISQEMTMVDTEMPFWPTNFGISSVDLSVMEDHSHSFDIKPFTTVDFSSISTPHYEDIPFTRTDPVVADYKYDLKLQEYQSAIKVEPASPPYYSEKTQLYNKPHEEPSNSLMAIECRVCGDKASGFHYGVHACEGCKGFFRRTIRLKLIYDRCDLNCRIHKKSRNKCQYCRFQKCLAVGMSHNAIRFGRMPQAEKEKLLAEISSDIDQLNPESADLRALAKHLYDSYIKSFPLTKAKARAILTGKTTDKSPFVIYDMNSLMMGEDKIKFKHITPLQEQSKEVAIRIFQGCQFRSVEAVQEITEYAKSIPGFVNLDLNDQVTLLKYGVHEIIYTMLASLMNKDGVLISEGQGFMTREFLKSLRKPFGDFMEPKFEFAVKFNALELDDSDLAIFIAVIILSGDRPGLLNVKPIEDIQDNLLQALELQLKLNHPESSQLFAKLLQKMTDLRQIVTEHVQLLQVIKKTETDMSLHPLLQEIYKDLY
Peroxisome proliferator-activated receptor alpha (Homo sapiens), sequence (Q07869 whole entry, looked up): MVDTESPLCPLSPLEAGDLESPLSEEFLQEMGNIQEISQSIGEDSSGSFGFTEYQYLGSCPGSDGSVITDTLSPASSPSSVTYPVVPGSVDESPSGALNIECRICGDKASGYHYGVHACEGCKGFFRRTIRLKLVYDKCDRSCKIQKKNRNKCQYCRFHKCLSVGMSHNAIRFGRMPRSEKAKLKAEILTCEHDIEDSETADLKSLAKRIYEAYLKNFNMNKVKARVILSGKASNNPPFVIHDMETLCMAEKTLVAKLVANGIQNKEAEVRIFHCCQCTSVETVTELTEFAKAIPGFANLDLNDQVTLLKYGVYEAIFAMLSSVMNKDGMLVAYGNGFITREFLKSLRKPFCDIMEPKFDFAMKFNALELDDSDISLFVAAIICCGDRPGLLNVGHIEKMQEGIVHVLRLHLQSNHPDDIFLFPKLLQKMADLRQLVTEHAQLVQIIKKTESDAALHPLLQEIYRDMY
Nuclear receptor subfamily 1 group I member 2 (Rattus norvegicus), sequence (Q9R1A7 whole entry, looked up): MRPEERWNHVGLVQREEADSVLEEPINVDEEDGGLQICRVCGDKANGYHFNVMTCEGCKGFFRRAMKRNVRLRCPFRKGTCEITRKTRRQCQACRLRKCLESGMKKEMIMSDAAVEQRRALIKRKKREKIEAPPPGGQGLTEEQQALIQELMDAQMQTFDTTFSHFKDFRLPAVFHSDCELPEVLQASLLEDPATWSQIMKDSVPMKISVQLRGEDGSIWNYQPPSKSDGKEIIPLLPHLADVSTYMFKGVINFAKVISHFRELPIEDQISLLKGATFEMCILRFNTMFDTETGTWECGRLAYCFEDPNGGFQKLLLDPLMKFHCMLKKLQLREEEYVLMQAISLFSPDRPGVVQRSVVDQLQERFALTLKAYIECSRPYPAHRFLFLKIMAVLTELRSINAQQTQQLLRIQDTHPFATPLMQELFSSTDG
Retinoic acid receptor RXR-alpha (Homo sapiens), sequence (P19793 whole entry, looked up): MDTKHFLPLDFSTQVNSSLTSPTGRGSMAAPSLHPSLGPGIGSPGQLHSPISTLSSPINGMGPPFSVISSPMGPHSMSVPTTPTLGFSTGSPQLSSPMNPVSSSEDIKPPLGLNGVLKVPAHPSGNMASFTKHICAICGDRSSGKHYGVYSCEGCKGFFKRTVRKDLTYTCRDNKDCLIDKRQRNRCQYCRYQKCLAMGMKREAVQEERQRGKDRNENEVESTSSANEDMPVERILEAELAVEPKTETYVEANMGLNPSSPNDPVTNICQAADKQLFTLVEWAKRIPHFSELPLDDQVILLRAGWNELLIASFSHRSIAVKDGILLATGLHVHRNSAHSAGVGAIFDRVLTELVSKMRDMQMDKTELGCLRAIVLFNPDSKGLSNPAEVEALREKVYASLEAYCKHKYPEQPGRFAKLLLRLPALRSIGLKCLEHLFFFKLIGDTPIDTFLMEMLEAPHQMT
Glucocorticoid receptor (Homo sapiens), sequence (P04150 whole entry, looked up): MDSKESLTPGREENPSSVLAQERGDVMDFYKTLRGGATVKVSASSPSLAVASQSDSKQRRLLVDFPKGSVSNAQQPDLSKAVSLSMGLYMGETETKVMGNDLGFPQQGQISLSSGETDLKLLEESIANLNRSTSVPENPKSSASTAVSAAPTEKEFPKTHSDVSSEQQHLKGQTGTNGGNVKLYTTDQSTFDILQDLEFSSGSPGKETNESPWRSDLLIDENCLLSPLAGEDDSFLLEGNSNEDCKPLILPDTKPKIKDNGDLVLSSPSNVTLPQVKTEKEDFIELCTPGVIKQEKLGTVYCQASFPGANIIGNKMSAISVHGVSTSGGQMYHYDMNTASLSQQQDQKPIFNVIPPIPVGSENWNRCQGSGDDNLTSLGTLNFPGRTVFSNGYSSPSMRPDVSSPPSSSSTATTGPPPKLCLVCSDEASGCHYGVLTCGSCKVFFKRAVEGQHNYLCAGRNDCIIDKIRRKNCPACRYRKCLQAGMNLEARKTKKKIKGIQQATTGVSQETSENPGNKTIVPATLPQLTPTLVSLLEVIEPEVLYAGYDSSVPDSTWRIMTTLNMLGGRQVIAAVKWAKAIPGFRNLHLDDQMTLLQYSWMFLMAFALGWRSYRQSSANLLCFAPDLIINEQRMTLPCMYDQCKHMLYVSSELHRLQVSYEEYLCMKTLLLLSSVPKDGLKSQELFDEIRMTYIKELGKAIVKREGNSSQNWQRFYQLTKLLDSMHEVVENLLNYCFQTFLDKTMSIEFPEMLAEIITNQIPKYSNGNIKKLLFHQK
Thyroid hormone receptor beta (Homo sapiens), sequence (P10828 whole entry, looked up): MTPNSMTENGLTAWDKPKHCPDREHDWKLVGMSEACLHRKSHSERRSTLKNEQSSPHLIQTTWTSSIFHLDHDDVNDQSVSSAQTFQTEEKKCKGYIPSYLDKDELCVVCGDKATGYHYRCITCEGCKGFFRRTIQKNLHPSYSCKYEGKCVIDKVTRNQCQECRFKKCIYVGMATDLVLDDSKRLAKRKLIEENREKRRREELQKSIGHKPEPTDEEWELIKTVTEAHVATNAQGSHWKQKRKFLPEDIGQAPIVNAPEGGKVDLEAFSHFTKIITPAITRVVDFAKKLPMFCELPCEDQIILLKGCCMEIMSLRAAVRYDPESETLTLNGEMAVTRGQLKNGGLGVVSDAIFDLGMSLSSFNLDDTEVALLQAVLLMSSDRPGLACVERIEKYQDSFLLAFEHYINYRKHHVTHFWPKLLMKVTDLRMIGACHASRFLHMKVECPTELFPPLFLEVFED
Peroxisome proliferator-activated receptor delta (Homo sapiens), sequence (Q03181 whole entry, looked up): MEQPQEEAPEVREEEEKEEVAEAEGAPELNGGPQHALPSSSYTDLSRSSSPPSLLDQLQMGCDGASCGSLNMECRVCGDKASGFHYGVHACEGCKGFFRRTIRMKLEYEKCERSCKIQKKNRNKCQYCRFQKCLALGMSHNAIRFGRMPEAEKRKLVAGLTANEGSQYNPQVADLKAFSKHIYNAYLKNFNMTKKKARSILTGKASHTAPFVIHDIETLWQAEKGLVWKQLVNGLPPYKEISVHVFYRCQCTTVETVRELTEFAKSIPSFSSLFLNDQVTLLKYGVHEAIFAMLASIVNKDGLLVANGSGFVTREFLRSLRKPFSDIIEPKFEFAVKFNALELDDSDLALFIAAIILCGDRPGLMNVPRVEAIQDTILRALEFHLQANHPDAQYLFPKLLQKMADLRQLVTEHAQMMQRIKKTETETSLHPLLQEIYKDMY

C=C(C)C(=O)OCCC[Si](Cl)(Cl)Cl
-12.2%: max response [7]
inactive: Potency [1] | Potency [3] | outcome [4] | Potency [5] | Potency [6] | Potency [8] | max response [10] 9.64% | activation [11] -1.03% | activation [12] -0.259% | activation [13] -0.113% | max response [14] 0.0328% | Potency [15] | max response [16] -17.2% | max response [17] -10.2% | Potency [18] | max response [19] 1.99% | outcome [20]
-12.6%: max response [9]
8.96%: max response [2]

C=CC(=O)OCCOc1ccccc1
inactive: activation [21] -7.33% | Potency [1] | Potency [6] | outcome [22] | max response [10] -20.4% | activity change % (negative = inhibition) [23] -3.52% | activation [11] 0.464% | max response [14] -0.522% | max response [16] -16.9% | max response [17] -15.9% | Potency [18] | max response [19] 2.62% | outcome [20]
-0.297%: max response [9]
-44.3%: max response [2]

C[C@]12CC[C@@H]3c4ccc(O)cc4CC[C@H]3[C@@H]1CC[C@H]2O
inactive: activation [21] -4.59% | outcome [4] | Potency [6] | outcome [22] | Potency [24] | activity change % (negative = inhibition) [23] -9.59% | Potency [25] | activation [11] 23.4% | max response [14] -0.0791% | Potency [15] | max response [16] -10.8% | max response [17] -24% | Potency [18]

Cc1cc(Cc2cc(C)cc(C(C)(C)C)c2O)c(O)c(C(C)(C)C)c1
inactive: activation [21] 20.3% | activation [13] -12.4% | Potency [15]
active: Potency [25] 48.6 µM | Potency [16] 39.8 µM | Potency [17] 50.1 µM | Potency [18] 44.7 µM

CC[C@H](C)C1O[C@]2(C=C[C@@H]1C)C[C@@H]1C[C@@H](C/C=C(\C)[C@@H](O[C@H]3C[C@H](OC)[C@@H](O[C@H]4C[C@H](OC)[C@H](NC(C)=O)[C@H](C)O4)[C@H](C)O3)[C@@H](C)/C=C/C=C3\CO[C@@H]4[C@H](O)C(C)=C[C@@H](C(=O)O1)[C@]34O)O2 (stereo not given in full)
inactive: activation [21] -14.6% | activation [13] -11.2% | Potency [15] | outcome [20]
active: Potency [17] 44.7 µM | Potency [18] 14.1 µM

Nc1ccc(Nc2ccccc2)cc1
active: Potency [25] 30.6 µM
-6.58%: max response [9]
inactive: Potency [1] | outcome [4] | max response [10] -27.9% | activation [12] 0.195% | activation [13] 5.3% | max response [16] 14.3% | max response [17] -17.7% | Potency [18] | max response [19] 8.87%

COC(=O)c1ccc(I)cc1S(=O)(=O)NC(=O)Nc1nc(C)nc(OC)n1
inactive: activation [21] 7.01% | Potency [1] | outcome [4] | Potency [6] | outcome [22] | Potency [8] | Potency [24] | max response [10] -12.1% | activity change % (negative = inhibition) [23] -17% | Potency [25] | activation [13] 2.67% | max response [14] -0.424% | max response [16] -4.44% | Potency [18] | max response [19] 3.28% | outcome [20]
-6.12%: max response [7]
-4.15%: max response [9]
